In general, inhibition refers to the drop in the measured response relative to a control, in per cent.

In the first test the target is Solute carrier family 2, facilitated glucose transporter member 1 (Homo sapiens) (UniProt P11166). As to the kind of experiment: ST_JUDE_LEISH: Cytotoxicity at 2uM final concentration against transgenic Leishmania Mexicana promastigotes LmGLUT1 that are glucose transport deficient and complemented with the human glucose transporter GLUT1. Activity is measured by DNA content using SYBR green in vitro. Format: functional.
Sequence of Solute carrier family 2, facilitated glucose transporter member 1 (Homo sapiens) (P11166 whole entry): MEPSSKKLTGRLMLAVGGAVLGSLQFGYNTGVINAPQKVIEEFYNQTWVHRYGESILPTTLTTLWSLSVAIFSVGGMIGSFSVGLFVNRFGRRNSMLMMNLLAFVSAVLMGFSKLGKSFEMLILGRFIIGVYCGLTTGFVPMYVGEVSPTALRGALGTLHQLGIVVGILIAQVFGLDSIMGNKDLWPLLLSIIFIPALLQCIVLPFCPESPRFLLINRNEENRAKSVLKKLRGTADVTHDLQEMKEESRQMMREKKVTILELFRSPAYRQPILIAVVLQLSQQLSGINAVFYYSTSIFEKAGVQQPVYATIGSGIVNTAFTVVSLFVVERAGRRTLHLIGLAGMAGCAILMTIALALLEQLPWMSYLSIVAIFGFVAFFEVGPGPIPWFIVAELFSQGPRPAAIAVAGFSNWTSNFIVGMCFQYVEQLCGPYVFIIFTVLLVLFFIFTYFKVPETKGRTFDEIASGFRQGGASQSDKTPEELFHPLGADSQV
Consider `Oc1ccc(CCCNc2nc(NCc3ccccc3-c3ccccc3)nc(NC3CCNCC3)n2)cc1`, for which the inhibition is -1.61%.
On the same count and under the same terms, with `c1ccc(-c2cc(NCCCCNc3cc(-c4ccccc4)nc4ccccc34)c3ccccc3n2)cc1` the figure was 6.88%; with `CN1CCN(CCCN(Cc2cccc(-c3ccc(CNCc4ccc5c(c4)OCO5)cc3)c2)C(=O)CCC2CCCC2)CC1`, 51.2%; with `O=[N+]([O-])c1ccc(-c2nc3cc(C4=NC5CCCCC5N4)ccc3[nH]2)cc1` (stereo not given), -0.03%.
Still for that read-out and setting: with `CCCN(CCC)CCCN(CCCN(CCC)CCC)c1cc(C)nc(Nc2ccc3cc(Br)ccc3c2)n1` the figure was 50.9%; with `Cc1cc(-c2cc(Cl)ccc2Cl)no1`, -2.71%; with `CN(C)CCOc1cc(NC(=O)Nc2ccc(-c3ccccc3)cc2Cl)ccc1I`, 1.19%.
Still for that read-out and setting: with `COc1ccc(-c2ccc(NC(=O)c3cccc(Cl)c3)cc2)cc1CNC(C)C` the figure was 4.75%.
`CCN1CCC(N2CCC(C(=O)Nc3cccc(-c4cccc(Cl)c4)c3)CC2)CC1`: the inhibition was 0.8%.
For `CCNc1cc(C)nc(Nc2ccc(NC(=O)Cc3ccc(OC)cc3)cc2)n1`, the inhibition was 10.8%.
Turning to `CCCc1cc(Cc2cnc(N)nc2N)cc(CC)c1O`, the inhibition was determined as 1.7%.
On the same count and under the same terms, with `O=c1cc(N2CCCNCC2)c(Cl)nn1Cc1ccc(NS(=O)(=O)c2ccc(Oc3ccccc3)cc2)cc1` the figure was 10.6%.
Same read-out and setting: with `COc1ccc(C2CC(=O)C3=C(C2)NC(C)=C(C(=O)OC2CCCC2)C3c2ccc(O)cc2)cc1OC` (stereo not given) the figure was -0.48%; with `O=C(Nc1cccc(-c2ccc(CN3CCC(O)CC3)cc2)c1)c1cccc(Cl)c1`, 3.01%.
As for `O=C1Nc2cccc3c2C1(CCCCN1CCC(c2c(-c4ccc(F)cc4)[nH]c4ccccc24)CC1)CCC3` (stereo not given), the inhibition is 5.51%.
Same read-out and setting: with `CC(=O)Nc1cccc(C(=O)Nc2ccc(-c3cccc(-c4nc5cc(F)ccc5[nH]4)c3)cc2)c1` the figure was 4.65%.
Same read-out and setting: with `COc1ccccc1C(C)NCC(=O)Nc1ccccc1Sc1ccccc1` (stereo not given) the figure was 0.18%; with `CN(C)CCN(C)Cc1cccc(-c2ccc3c(Nc4ccc(F)cc4Cl)ccnc3c2)c1`, 1.88%; with `CC(C)C[C@@H](C(=O)N[C@@H](CCCCNC(=O)OCc1ccccc1)C(=O)Nc1nccs1)[C@H](C)N(O)C=O`, 3.19%.
With `COc1cccc(NC(=O)CSc2nc(-c3ccccc3Cl)ns2)c1`, the inhibition amounted to 5.33%.
Still for that read-out and setting: with `OC1CCCN(Cc2ccc(-c3ccc(-c4nc5ccccc5[nH]4)cc3)cc2)C1` (stereo not given) the figure was 8.52%; with `CCC(C)c1ccc(Nc2nc(C)cc(N(CC)CCCN3CCCCC3)n2)cc1` (stereo not given), -1.09%.
On the same count and under the same terms, with `Cc1cc2c(cc1C(F)(F)F)N(C(=O)Nc1ccc(C(=O)NC3CCN(Cc4ccccc4)C3)cc1)CC2` (stereo not given) the figure was 4.56%; with `c1cc(CNCC2CCN(CC3CCCCC3)CC2)cc(-n2ccnc2)c1`, -1.01%; with `O=C(Nc1cccc(-c2ccc(CN3CCNCC3)cc2)c1)c1cccc(Cl)c1`, -0.47%.
On the same count and under the same terms, with `CS(=O)(=O)Cc1ccc(Nc2nccc(NC3CCN(c4nccc(C(F)(F)F)n4)CC3)n2)cc1` the figure was 2.96%; with `Cc1ccc(CNC(=O)[C@H](CCCN)Nc2cc(C)nc(Nc3ccccc3)n2)cc1`, 6.17%; with `CCCCCCCC1=NN2C(=N)C(=Cc3cc(Br)c(OCc4ccc(F)cc4)c(OCC)c3)C(=O)N=C2S1`, 3.23%.
As for `CCCNc1ccc2nccc(CCN3CCC(NCc4ccc5c(n4)NC(=O)CS5)CC3)c2n1`, the inhibition stood at 3.5%.
On the same count and under the same terms, with `CCOc1c(Br)cc(Br)cc1CNCCCCNc1nc2ccccc2[nH]1` the figure was 3.08%; with `CCN(CC)CCCC(C)Nc1cc(C)nc2cc(Cl)ccc12` (stereo not given), 0.9%.
Same read-out and setting: with `COc1cc(C(=O)N2CCOC(CCN3CCc4c(c5ccccc5n4C)C3)(c3ccc(Cl)c(Cl)c3)C2)cc(OC)c1OC` (stereo not given) the figure was -0.35%; with `COc1ccc2nccc(N(C)CC3(O)CCN(CC(O)c4ccc5c(c4)NC(=O)CS5)CC3)c2n1` (stereo not given), -0.29%.
With `c1ccc(-c2cc(NCCCn3ccnc3)nc(-c3cccnc3)n2)cc1`, the inhibition stood at 2.2%.
On to `CC(C)(C)c1ccc(NC(=O)c2ccc(CN3CCCN(Cc4ccc(F)cc4)CC3)cc2)cc1`, for which the inhibition was determined as 2.24%.
The same measure, in the same setting: with `COc1cc(C(=O)NCCCN2CCN(c3cc(Cl)ccc3OC)CC2)ccc1-c1nc2cc(Cl)c(Cl)cc2[nH]1` the figure was 6.79%; with `O=C(NC1CCN(Cc2ccccc2)C1)c1ccc(Nc2ccc(Br)cc2)nc1` (stereo not given), 1.79%.
Still for that read-out and setting: with `Cc1ccc(CNC(=O)c2ccc(CN3CCCN(Cc4ccsc4)CC3)cc2)cc1` the figure was 1.42%.
On to `CC(C)N(Cc1ccc(-c2ccc(C(F)(F)F)cc2)cc1)C(=O)Cn1c(CCc2cccc(F)c2F)cc(=O)c2ccc(CCCN3CCCCC3)cc21`, for which the inhibition worked out at 3.56%.
Same read-out and setting: with `COc1ccc2nccc(N3CCC(NCCNCc4ccc5c(n4)NC(=O)CO5)C3)c2n1` (stereo not given) the figure was 1.29%.

In the next test the target is Hexose transporter 1 (Plasmodium falciparum) (UniProt O97467). As to the kind of experiment: ST_JUDE_LEISH: Cytotoxicity at 2uM final concentration against transgenic Leishmania Mexicana promastigotes LmPfHT that are glucose transport deficient and complemented with the Plasmodium falciparum hexose transporter. Activity is measured by DNA content using SYBR green in vitro. It is filed as functional.
Consider `Oc1ccc(CCCNc2nc(NCc3ccccc3-c3ccccc3)nc(NC3CCNCC3)n2)cc1`, for which the inhibition was -0.26%.
Same read-out and setting: with `c1ccc(-c2cc(NCCCCNc3cc(-c4ccccc4)nc4ccccc34)c3ccccc3n2)cc1` the figure was 7.17%.
On the same count and under the same terms, with `CN1CCN(CCCN(Cc2cccc(-c3ccc(CNCc4ccc5c(c4)OCO5)cc3)c2)C(=O)CCC2CCCC2)CC1` the figure was 45.7%; with `O=[N+]([O-])c1ccc(-c2nc3cc(C4=NC5CCCCC5N4)ccc3[nH]2)cc1` (stereo not given), -0.65%.
Still for that read-out and setting: with `CCCN(CCC)CCCN(CCCN(CCC)CCC)c1cc(C)nc(Nc2ccc3cc(Br)ccc3c2)n1` the figure was 35.1%; with `Cc1cc(-c2cc(Cl)ccc2Cl)no1`, 0.03%; with `CN(C)CCOc1cc(NC(=O)Nc2ccc(-c3ccccc3)cc2Cl)ccc1I`, 0.57%.
As to `COc1ccc(-c2ccc(NC(=O)c3cccc(Cl)c3)cc2)cc1CNC(C)C`, the inhibition was 5.52%.
Same read-out and setting: with `CCN1CCC(N2CCC(C(=O)Nc3cccc(-c4cccc(Cl)c4)c3)CC2)CC1` the figure was -1.24%; with `CCNc1cc(C)nc(Nc2ccc(NC(=O)Cc3ccc(OC)cc3)cc2)n1`, 10.1%.
On the same count and under the same terms, with `CCCc1cc(Cc2cnc(N)nc2N)cc(CC)c1O` the figure was 0.94%; with `O=c1cc(N2CCCNCC2)c(Cl)nn1Cc1ccc(NS(=O)(=O)c2ccc(Oc3ccccc3)cc2)cc1`, 8%.
Still for that read-out and setting: with `COc1ccc(C2CC(=O)C3=C(C2)NC(C)=C(C(=O)OC2CCCC2)C3c2ccc(O)cc2)cc1OC` (stereo not given) the figure was 0.53%.
Consider `O=C(Nc1cccc(-c2ccc(CN3CCC(O)CC3)cc2)c1)c1cccc(Cl)c1`, for which the inhibition came out at 3.03%.
As to `O=C1Nc2cccc3c2C1(CCCCN1CCC(c2c(-c4ccc(F)cc4)[nH]c4ccccc24)CC1)CCC3` (stereo not given), the inhibition was 5.23%.
Still for that read-out and setting: with `CC(=O)Nc1cccc(C(=O)Nc2ccc(-c3cccc(-c4nc5cc(F)ccc5[nH]4)c3)cc2)c1` the figure was 4.15%; with `COc1ccccc1C(C)NCC(=O)Nc1ccccc1Sc1ccccc1` (stereo not given), 0.01%.
Still for that read-out and setting: with `CN(C)CCN(C)Cc1cccc(-c2ccc3c(Nc4ccc(F)cc4Cl)ccnc3c2)c1` the figure was 4.55%.
Same read-out and setting: with `CC(C)C[C@@H](C(=O)N[C@@H](CCCCNC(=O)OCc1ccccc1)C(=O)Nc1nccs1)[C@H](C)N(O)C=O` the figure was 3.38%; with `COc1cccc(NC(=O)CSc2nc(-c3ccccc3Cl)ns2)c1`, 4.86%; with `OC1CCCN(Cc2ccc(-c3ccc(-c4nc5ccccc5[nH]4)cc3)cc2)C1` (stereo not given), 7.95%.
In the case of `CCC(C)c1ccc(Nc2nc(C)cc(N(CC)CCCN3CCCCC3)n2)cc1` (stereo not given), the inhibition came out at 0.87%.
The same measure, in the same setting: with `Cc1cc2c(cc1C(F)(F)F)N(C(=O)Nc1ccc(C(=O)NC3CCN(Cc4ccccc4)C3)cc1)CC2` (stereo not given) the figure was 4.45%; with `c1cc(CNCC2CCN(CC3CCCCC3)CC2)cc(-n2ccnc2)c1`, -0.61%.
The same measure, in the same setting: with `O=C(Nc1cccc(-c2ccc(CN3CCNCC3)cc2)c1)c1cccc(Cl)c1` the figure was -1.87%; with `CS(=O)(=O)Cc1ccc(Nc2nccc(NC3CCN(c4nccc(C(F)(F)F)n4)CC3)n2)cc1`, 1.41%; with `Cc1ccc(CNC(=O)[C@H](CCCN)Nc2cc(C)nc(Nc3ccccc3)n2)cc1`, 5.71%.
The same measure, in the same setting: with `CCCCCCCC1=NN2C(=N)C(=Cc3cc(Br)c(OCc4ccc(F)cc4)c(OCC)c3)C(=O)N=C2S1` the figure was 3.17%; with `CCCNc1ccc2nccc(CCN3CCC(NCc4ccc5c(n4)NC(=O)CS5)CC3)c2n1`, 2.84%; with `CCOc1c(Br)cc(Br)cc1CNCCCCNc1nc2ccccc2[nH]1`, 2.4%.
Take `CCN(CC)CCCC(C)Nc1cc(C)nc2cc(Cl)ccc12` (stereo not given): the inhibition amounted to 1.6%.
The same measure, in the same setting: with `COc1cc(C(=O)N2CCOC(CCN3CCc4c(c5ccccc5n4C)C3)(c3ccc(Cl)c(Cl)c3)C2)cc(OC)c1OC` (stereo not given) the figure was 0%; with `COc1ccc2nccc(N(C)CC3(O)CCN(CC(O)c4ccc5c(c4)NC(=O)CS5)CC3)c2n1` (stereo not given), -0.78%; with `c1ccc(-c2cc(NCCCn3ccnc3)nc(-c3cccnc3)n2)cc1`, 3.19%.
On the same count and under the same terms, with `CC(C)(C)c1ccc(NC(=O)c2ccc(CN3CCCN(Cc4ccc(F)cc4)CC3)cc2)cc1` the figure was -1.93%.
Consider `COc1cc(C(=O)NCCCN2CCN(c3cc(Cl)ccc3OC)CC2)ccc1-c1nc2cc(Cl)c(Cl)cc2[nH]1`, for which the inhibition amounted to 6.15%.
Same read-out and setting: with `O=C(NC1CCN(Cc2ccccc2)C1)c1ccc(Nc2ccc(Br)cc2)nc1` (stereo not given) the figure was 0.12%.
Turning to `Cc1ccc(CNC(=O)c2ccc(CN3CCCN(Cc4ccsc4)CC3)cc2)cc1`, the inhibition is 0.79%.
Same read-out and setting: with `CC(C)N(Cc1ccc(-c2ccc(C(F)(F)F)cc2)cc1)C(=O)Cn1c(CCc2cccc(F)c2F)cc(=O)c2ccc(CCCN3CCCCC3)cc21` the figure was 4.4%; with `COc1ccc2nccc(N3CCC(NCCNCc4ccc5c(n4)NC(=O)CO5)C3)c2n1` (stereo not given), 1.28%.
